Mcl-1 Bim block: human Bim-Mcl-1 interaction inhibition | Q07820 | Bead-based flow cytometry, Bim peptide-Mcl-1 binding | inhibition, % at 10 µM | 0.1% of 190,000 active | AID 1009; in the data active = inhibition above about 40%;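 also: 0% = no compound tracer wells and 100% = peptide blocker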
Target sequence (Q07820 whole entry, looked up): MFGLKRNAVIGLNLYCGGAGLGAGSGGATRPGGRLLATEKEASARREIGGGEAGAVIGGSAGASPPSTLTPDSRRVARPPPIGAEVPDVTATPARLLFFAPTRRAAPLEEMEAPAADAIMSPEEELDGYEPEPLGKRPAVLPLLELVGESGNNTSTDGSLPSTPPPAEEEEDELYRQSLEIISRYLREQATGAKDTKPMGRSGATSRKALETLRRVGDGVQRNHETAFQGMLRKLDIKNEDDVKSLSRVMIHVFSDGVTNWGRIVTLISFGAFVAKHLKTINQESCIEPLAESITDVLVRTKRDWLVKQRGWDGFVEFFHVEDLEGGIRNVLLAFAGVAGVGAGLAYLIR
Mcl1-Noxa inh: disrupts binding of human Mcl-1 to Noxa peptide. Q07820. TR-FRET Mcl-1/Noxa peptide binding, 2 h. inhibition, % at 21.7 µM. 1.5% of 220,000 active;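 active = compounds that cut the protein-peptide binding signal by more than 50% relative to plate controls in a single-dose test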;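 also: His-tagged Mcl-1 with rhodamine Noxa BH3 peptide and terbium anti-His antibody; 0% = Mcl-1 plus Noxa peptide wells and 100% = peptide-only wells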
Mcl1 Bid PPI: disrupts binding of human Mcl-1 to Bid peptide; 0.97% of 220,000 active; inhibition, % at 21.7 µM; Q07820; TR-FRET Mcl-1/Bid-Dy647 peptide binding, 1536-well;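 active = compounds that cut the binding signal by more than half at the single screening dose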;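 also: His-tagged Mcl-1 with europium anti-His antibody binding Bid BH3 peptide; 0% = Mcl-1 plus peptide wells and 100% = peptide-only wells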
GLD-1 RNA inh: GLD-1-TGE RNA interaction inhibition (C. elegans) | Q17339 | purified GLD-1 + fluorescein TGE RNA, fluorescence polarization | inhibition, % at 5.96 µM | 0.44% of 320,000 active;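 active = percent inhibition above a per-plate cutoff, the plate mean of test compounds plus 3 SD, cut at about 30% in these data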;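 also: 0% = DMSO wells with GLD-1 and probe and 100% = wells lacking GLD-1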
BCLXL inh: inhibitors of human Bcl-xL; Q07817; GST-Bcl-xL / FITC-Bim BH3 peptide fluorescence polarization; inhibition, % at 10.9 µM; 0.7% of 320,000 active;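 active = inhibition above the mean of all tested compounds plus 3 SD, cutoff set per campaign, cut at about 30% in these data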;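 also: 0% = DMSO wells and 100% = unlabeled Bim-BH3 peptide competitor; inhibitors lower millipolarization by displacing the labeled peptide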
MCL1-BIM inh: disrupts human MCL1 binding to BIM-BH3 peptide | GST-MCL1 / FITC-Bim-BH3 fluorescence polarization | inhibition, % at 10.9 µM | Q07820 | 0.68% of 320,000 active | AID 2057;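 active = inhibition above the mean inhibition of all tested compounds plus 3 SD, set per campaign, cut at about 40% in these data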;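 also: 0% = DMSO wells and 100% = unlabeled Bim-BH3 peptide control; higher means more loss of mP so more displacement of Bim peptide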
Numbers without * were called inactive; nt = no result given. Only some compounds are listed: those with a hit (about 2.3% of all), similar ones and a draw of the others.

SMILES	Mcl-1 Bim block	Mcl1-Noxa inh	Mcl1 Bid PPI	GLD-1 RNA inh	BCLXL inh	MCL1-BIM inh
O=C(NCCc1ccccc1)c1ccccc1NC(=O)C1CCCCC1C(=O)O (stereo unspecified)	0	6	-7	0	3	-5
COc1cccc(COc2ccccc2C2Nc3ccc(Br)cc3C(=O)N2NC(=O)c2ccncc2)c1 (stereo unspecified)	0	14	-3	9	5	0
Cc1nc2ccc(S(=O)(=O)N(C)CC(=O)NCCc3ccccc3)cc2s1	nt	nt	nt	5	7	3
CCCCC1=CC2=CC(=O)C(C)(O)C(=O)C2=CO1 (stereo unspecified)	nt	nt	nt	29	16	16
CN(C)C(=O)N1CCC(C(=O)NC2CCCCCCC2)CC1	67*	4	-12	2	2	6
O=c1oc2cc(O)c(Cl)cc2c2ccccc12	-1	54*	-61	9	3	-2
COc1ccccc1NS(=O)(=O)c1cc(NC(=O)C(C)NC(N)=O)ccc1N1CCCC1 (stereo unspecified)	nt	nt	nt	0	2	-2
O=C1CCCc2oc3c(cc(NS(=O)(=O)c4ccc5c6c(cccc46)C(=O)N5)c4ccccc43)c21	nt	61*	-76	12	9	6
CCN1CCC(NCCc2ccc(F)cc2)CC1	nt	nt	nt	-3	2	10
O=C(CCS(=O)(=O)c1ccccc1)Nc1ccc(-c2nc3ccccc3s2)c(O)c1	-3	22	-10	2	36*	-1
CCOc1ccc(C(=O)NC(=S)Nc2ccc(N3CCC(C)CC3)cc2)cc1[N+](=O)[O-]	-3	45	54*	nt	nt	nt
C=CCn1c(SCC(=O)NCC2CCCO2)nc2scc(-c3ccco3)c2c1=O (stereo unspecified)	1	18	-25	-1	0	-2
CN(CC(=O)Nc1ccc(F)cc1)C(=O)CCc1nc2ccccc2c(=O)[nH]1	nt	nt	nt	0	12	6
Cc1ccc(/C=N/NC(=O)c2ccc3nc[nH]c3c2)o1	nt	55*	-8	5	7	9
CCOC(=O)C1=C(c2ccccc2)NC(=O)NC1c1ccc(N(C)C)cc1 (stereo unspecified)	-1	61*	0	-2	2	-2
COc1ccc(C(=O)CCC(=O)Nc2cccc(Cl)c2)cc1	-1	7	10	1	-3	-3
CC1CCCN(CCCNC(=O)C2CCCN(c3ncnc4c3nc3n4CCCCC3)C2)C1 (stereo unspecified)	nt	nt	nt	-2	5	9
Fc1cccc(Cl)c1Cn1nnc2c(-n3ccnc3)ncnc21	0	10	-11	1	-5	-1
COc1ccc(C(=O)Oc2c(CN3CCOCC3)cc(Cl)c3cccnc23)cc1	-1	27	54*	1	5	4
CCOC(=O)CC(=O)CSc1nc2cc(C)ccc2cc1C	2	20	-7	23	21	29
O=C(O)c1cccc(C(=O)Cc2ccccc2)c1	-4	11	-13	1	-3	1
COc1ccccc1NC(=O)c1cn(C)c(=O)c2cc(OC)c(OC)cc12	-6	8	84*	0	4	0
COC(=O)c1cc(Br)ccc1NC(=O)Nc1ccccc1	-6	73*	-5	2	5	2
N=c1oc2cc(O)ccc2cc1C(=O)Nc1nc2ccccc2s1	0	100*	72*	-30	0	-24
O=[N+]([O-])c1ccc2c(c1)N([O-])C1(CCCCC1)[N+]2=O	nt	83*	-24	nt	nt	nt
CCOc1ccc(N2CC(C(=O)N3CCc4ccccc4C3)CC2=O)cc1 (stereo unspecified)	-1	10	-11	-5	6	-1
O=C(O)c1cccc(-n2cccc2/C=C2/NC(=O)N(c3ccc(Cl)cc3)C2=O)c1	6	113*	98*	nt	nt	nt
C/C(=C\c1ccco1)C1C(C#N)=C(N)Oc2n[nH]c(-c3ccc(C)cc3)c21 (stereo unspecified)	0	34	-47	-3	4	-3
COC(=O)Nc1ccc(NC(C)=O)cc1	-1	-9	-16	2	1	5
Cc1ccccc1C(=O)N=c1ccn(-c2nc3ccccc3nc2NS(=O)(=O)c2ccc(F)cc2)cc1	nt	nt	nt	5	34*	2
